A word on the inhibition: it is the change of the read-out against control, counted positive when it falls.

Holding throughout (format): functional
Test [1] addresses Solute carrier family 2, facilitated glucose transporter member 1 (Homo sapiens) (UniProt P11166). Nature of the test: ST_JUDE_LEISH: Cytotoxicity at 2uM final concentration against transgenic Leishmania Mexicana promastigotes LmGLUT1 that are glucose transport deficient and complemented with the human glucose transporter GLUT1. Activity is measured by DNA content using SYBR green in vitro.

Test [2] deals with Hexose transporter 1 (Plasmodium falciparum) (UniProt O97467). Briefly: ST_JUDE_LEISH: Cytotoxicity at 2uM final concentration against transgenic Leishmania Mexicana promastigotes LmPfHT that are glucose transport deficient and complemented with the Plasmodium falciparum hexose transporter. Activity is measured by DNA content using SYBR green in vitro.
For test [3], the target named is Glucose transporter (Leishmania mexicana) (UniProt O61059). Nature of the test: ST_JUDE_LEISH: Cytotoxicity at 2uM final concentration against transgenic Leishmania Mexicana promastigotes LmGT2 that are glucose transport deficient and complemented with the L. Mexicana glucose transporter 2. Activity is measured by DNA content using SYBR green in vitro.

Sequence of Solute carrier family 2, facilitated glucose transporter member 1 (Homo sapiens) (P11166 whole entry): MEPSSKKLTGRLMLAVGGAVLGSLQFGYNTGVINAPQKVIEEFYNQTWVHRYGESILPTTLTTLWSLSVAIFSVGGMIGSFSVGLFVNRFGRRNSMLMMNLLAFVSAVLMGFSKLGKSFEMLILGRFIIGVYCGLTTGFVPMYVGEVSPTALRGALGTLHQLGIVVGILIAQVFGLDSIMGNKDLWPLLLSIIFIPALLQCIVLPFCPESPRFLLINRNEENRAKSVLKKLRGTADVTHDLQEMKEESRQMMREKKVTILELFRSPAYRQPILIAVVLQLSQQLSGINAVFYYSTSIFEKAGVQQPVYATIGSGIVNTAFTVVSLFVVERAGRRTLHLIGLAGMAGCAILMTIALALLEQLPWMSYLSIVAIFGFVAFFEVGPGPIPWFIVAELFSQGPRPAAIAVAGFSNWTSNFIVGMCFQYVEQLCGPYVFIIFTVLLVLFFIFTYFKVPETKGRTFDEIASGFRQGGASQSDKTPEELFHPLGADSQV

Turning to `CC(=O)NCCNc1cc(N2CCc3ncnc(Nc4ccc(OCc5c(F)cccc5F)c(Cl)c4)c3C2)ncn1`, the inhibition in test [1] came to 0.69%; in test [2] it was 1.6%; in test [3] it was 1.84%.

Consider `CCC1(C)N=C(N)N=C(N)N1c1ccccc1` (stereo not drawn), for which the results for the inhibition in test [1], in test [2] and in test [3] were -3.49%, 0% and -3.1%, respectively.

With `COc1ccccc1CNC(=O)CCn1c(=O)[nH]c2ccsc2c1=O`, the figures for the inhibition in test [1], in test [2] and in test [3] were 2.58%, 3.17% and 1.36%, respectively.

On to `CCS(=O)(=O)N1CCN(c2nc(-c3ccccc3)nc(COC)c2Cc2ccccc2F)CC1`, for which the inhibition in test [1] worked out at 3.58%; in test [2] it was 2.32%; in test [3], 4.99%.

As for `O=C(NCCCN1CCN(c2cccc(Cl)c2)CC1)c1ccc(-c2nc3cc(Cl)c(Cl)cc3[nH]2)c(F)c1`, the inhibition in test [1] turned out to be 3.57%; in test [2], 1.4%; in test [3], 1.68%.

For `O=C(c1ccc(F)cc1)N1CCOC(CCN2CCC(c3ccccc3)CC2)(c2ccc(Cl)c(Cl)c2)C1` (stereo not drawn), the inhibition in test [1] worked out at 0.53%; in test [2], 1.42%; in test [3], 5.2%.

For the compound `Cc1ccccc1Cn1ccc2c3c(N)nc(N)nc3ccc21`, the results for the inhibition in test [1], in test [2] and in test [3] were 92.7%, 87.7% and 81.9%, respectively.

Take `FC(F)(F)Oc1ccc(Nc2cc(-c3ccncc3)nc(-c3cccnc3)n2)cc1`: the values for the inhibition in test [1], in test [2] and in test [3] were 2.18%, 3.54% and 0.59%, respectively.

Take `O=C(NCCN1CCCCC1)c1ccc(CNC(=O)c2ccc(O)c(-c3ccc(Cl)c(Cl)c3)c2)cc1`: the inhibition in test [1] is 0.15%; in test [2], 0.04%; in test [3], -0.59%.

For `CC(C)(C)C1CCC(CC2=C(C(=O)O)c3ccccc3C2=O)CC1` (stereo not drawn), the inhibition in test [1] was 1.16%; in test [2], 0.47%; in test [3], -1.33%.

As for `Cc1cc(NC(=O)c2cccs2)ccc1OC1CCN(Cc2ccc(C#N)cc2)C1` (stereo not drawn), the figures for the inhibition in test [1], in test [2] and in test [3] were 2.86%, 4.23% and 3.26%, respectively.

On to `CCC(=O)Nc1nnc(Cc2ccc(OC)c(OC)c2)s1`, for which the inhibition is 9.1% in test [1], 10.1% in test [2] and 6.69% in test [3].

Regarding `COCCn1c(SC(C)C(=O)Nc2cc(C(F)(F)F)ccc2Cl)nc2ccccc2c1=O` (stereo not drawn), the inhibition in test [1] was 0.17%; in test [2] it was -0.22%; in test [3], -0.21%.

For the compound `CC(C)CNC(=O)c1cncc(-c2ccc(CNCCCc3ccccc3)cc2)c1`, the figures for the inhibition in test [1], in test [2] and in test [3] were 0.94%, -0.91% and -0.55%, respectively.

Consider `Cn1nc(-c2ccc(NC(=O)Nc3cc(C(F)(F)F)ccc3F)cc2)c2cnc(NCCCCN3CCCC3)nc21`, for which the inhibition in test [1] came out at 3.73%; in test [2], 4.39%; in test [3], 4.25%.

For the compound `O=S(=O)(NC1CCN(c2ccnc3cc(Cl)ccc23)C1)c1ccc(C(F)(F)F)cc1` (stereo not drawn), the inhibition in test [1] is 1.91%; in test [2] it was 1.67%; in test [3], 0.45%.

With `CCN(C)c1cc(C(=O)N[C@@H](Cc2ccccc2)[C@H](O)CNC(C)(C)c2cccc(OC)c2)cc(N2CCCC2=O)c1`, the inhibition in test [1] was determined as 1.69%; in test [2] it was 0.79%; in test [3], 4.41%.

Regarding `Cc1ccccc1CNC(=O)Nc1cccc(-c2csc(NC(=N)N)n2)c1`, the inhibition in test [1] worked out at 0.55%; in test [2], 0.56%; in test [3], 4.51%.

Consider `COc1cc(C=CC(=O)N2CCC(CCN3CCC(c4c[nH]c5ccccc45)CC3)CC2)cc(OC)c1`, for which the inhibition in test [1] was 4.99%; in test [2], 6.56%; in test [3], 3.47%.

Take `COc1ccc(CC2(CO)CCN(Cc3ccc(O)c(Cl)c3)CC2)cc1`: the inhibition in test [1] amounted to 9.35%; in test [2], 7.92%; in test [3], 5.84%.

Turning to `Cn1ccc(-c2cccc(Nc3ccnc4cc(-c5nccs5)ccc34)c2)n1`, the inhibition in test [1] is -0.21%; in test [2], 0.32%; in test [3], -0.17%.

Turning to `CCCCCCCc1c(C)nc2cccc(OC)c2c1O`, the inhibition came out at 47.3% in test [1], 59.4% in test [2] and 33.9% in test [3].

For the compound `COc1ccc2nc(C)cc(Nc3ccc(Oc4ccc(Br)c5ccccc45)c(Cl)c3)c2c1`, the inhibition in test [1] came to 9.47%; in test [2], 8.7%; in test [3], 3.21%.

Take `COc1cc(-c2nc(C(C)(C)CN)[nH]c2-c2ccncc2)ccc1Br`: the inhibition in test [1] worked out at 7.38%; in test [2] it was 11.3%; in test [3], 4.8%.

In the case of `COc1ccc2nccc([C@@H](O)CN3CCC(NC(=O)c4cc5c(F)cc(F)cc5[nH]4)CC3)c2n1`, the inhibition in test [1] is 87%; in test [2], 84.1%; in test [3] it was 85.4%.

On to `O=c1cc(NCCCNCc2cn(S(=O)(=O)c3ccccc3)c3ccccc23)[nH]c2ccccc12`, for which the inhibition in test [1] was -0.4%; in test [2], -0.55%; in test [3], -0.88%.

As for `Cc1cc(C(=O)CN2C(=O)NC(C)(c3cccc4ccccc34)C2=O)c(C)n1Cc1ccco1` (stereo not drawn), the inhibition in test [1] was 6.55%; in test [2], 6.14%; in test [3], 4.09%.

Turning to `COc1ccc(C2CC(=O)C3=C(C2)NC(C)=C(C(=O)OC(C)C)C3c2c(F)cccc2Cl)cc1OC` (stereo not drawn), the inhibition worked out at 2.24% in test [1], 0.57% in test [2] and 0.75% in test [3].

Consider `Cc1cccc2nc(-c3ccc(-c4ccc(NC(=O)CN5CCN(C)CC5)cc4)s3)[nH]c12`, for which the inhibition is -0.59% in test [1], -1.98% in test [2] and -1.35% in test [3].

With `COc1cc(C)nc2ccc(NC(=O)c3ccc(C(=O)Nc4ccc5nc(C)cc(OC)c5c4)cc3)cc12`, the inhibition in test [1] was -1.93%; in test [2] it was -1.5%; in test [3], 1.25%.

Take `Cc1cc2ncn(-c3nccc(NCc4cccnc4)n3)c2cc1C`: the inhibition in test [1] was 4.32%; in test [2] it was 4.68%; in test [3], 2.17%.

`CN(C)CCCOc1ccccc1CN1CC[C@H](NC(=O)c2ccc(Cl)c(Cl)c2)C1`: the inhibition in test [1] is -0.17%; in test [2], -0.54%; in test [3], -2.05%.

For the compound `FC(F)(F)c1ccccc1OCc1cc(-c2ccncc2)c(COc2ccccc2C(F)(F)F)cc1C1=CCNCC1`, the inhibition in test [1] came to 2.44%; in test [2], 2.17%; in test [3], 2.81%.

`CC(C)CCN1CCC(Oc2ccc(NC(=O)c3ccccc3)cc2Cl)CC1`: the values for the inhibition in test [1], in test [2] and in test [3] were 1.25%, 3.09% and 2.86%, respectively.

Take `O=C(NCCCCCCNCc1ccc(-c2ccccc2)cc1)Nc1ccc(Cl)c(Cl)c1`: the results for the inhibition in test [1], in test [2] and in test [3] were 1.38%, 0.96% and 2.28%, respectively.

As for `Cc1nnc(Sc2ncnc3scc(-c4ccc(F)cc4)c23)s1`, the inhibition in test [1] was determined as 2.38%; in test [2] it was 3.03%; in test [3], 1.02%.

Values taken from ChEMBL document CHEMBL3433997, “St. Jude Leishmania screening dataset” (2016).
